The text below walks through data of PubChem BioAssay.

Molecules are shown by their SMILES. Unmarked numbers belong to inactive results. The source made the active and inactive calls.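 Rule for the calls, unless noted: active = mean inhibition above 46.68%, the untreated control wells mean plus 3 SD; inactive = the rest.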

The first assay deals with Nuclear receptor coactivator 1 (Homo sapiens) (UniProt Q15788). Put plainly: NCOA1 GAL4-fusion reporter inhibition – cell-based, luminescence, quadruplicate, confirmation (AID 588820).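 Note: 0% = DMSO wells and 100% = gossypol 36 µM treated wells.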 The conditions noted are these: HEK293 GAL4-SRC1 luciferase reporter, at 3.6 µM, stronger effect = higher value.
Nuclear receptor coactivator 1 (Homo sapiens), sequence (Q15788 whole entry, looked up, the tested form may be a part): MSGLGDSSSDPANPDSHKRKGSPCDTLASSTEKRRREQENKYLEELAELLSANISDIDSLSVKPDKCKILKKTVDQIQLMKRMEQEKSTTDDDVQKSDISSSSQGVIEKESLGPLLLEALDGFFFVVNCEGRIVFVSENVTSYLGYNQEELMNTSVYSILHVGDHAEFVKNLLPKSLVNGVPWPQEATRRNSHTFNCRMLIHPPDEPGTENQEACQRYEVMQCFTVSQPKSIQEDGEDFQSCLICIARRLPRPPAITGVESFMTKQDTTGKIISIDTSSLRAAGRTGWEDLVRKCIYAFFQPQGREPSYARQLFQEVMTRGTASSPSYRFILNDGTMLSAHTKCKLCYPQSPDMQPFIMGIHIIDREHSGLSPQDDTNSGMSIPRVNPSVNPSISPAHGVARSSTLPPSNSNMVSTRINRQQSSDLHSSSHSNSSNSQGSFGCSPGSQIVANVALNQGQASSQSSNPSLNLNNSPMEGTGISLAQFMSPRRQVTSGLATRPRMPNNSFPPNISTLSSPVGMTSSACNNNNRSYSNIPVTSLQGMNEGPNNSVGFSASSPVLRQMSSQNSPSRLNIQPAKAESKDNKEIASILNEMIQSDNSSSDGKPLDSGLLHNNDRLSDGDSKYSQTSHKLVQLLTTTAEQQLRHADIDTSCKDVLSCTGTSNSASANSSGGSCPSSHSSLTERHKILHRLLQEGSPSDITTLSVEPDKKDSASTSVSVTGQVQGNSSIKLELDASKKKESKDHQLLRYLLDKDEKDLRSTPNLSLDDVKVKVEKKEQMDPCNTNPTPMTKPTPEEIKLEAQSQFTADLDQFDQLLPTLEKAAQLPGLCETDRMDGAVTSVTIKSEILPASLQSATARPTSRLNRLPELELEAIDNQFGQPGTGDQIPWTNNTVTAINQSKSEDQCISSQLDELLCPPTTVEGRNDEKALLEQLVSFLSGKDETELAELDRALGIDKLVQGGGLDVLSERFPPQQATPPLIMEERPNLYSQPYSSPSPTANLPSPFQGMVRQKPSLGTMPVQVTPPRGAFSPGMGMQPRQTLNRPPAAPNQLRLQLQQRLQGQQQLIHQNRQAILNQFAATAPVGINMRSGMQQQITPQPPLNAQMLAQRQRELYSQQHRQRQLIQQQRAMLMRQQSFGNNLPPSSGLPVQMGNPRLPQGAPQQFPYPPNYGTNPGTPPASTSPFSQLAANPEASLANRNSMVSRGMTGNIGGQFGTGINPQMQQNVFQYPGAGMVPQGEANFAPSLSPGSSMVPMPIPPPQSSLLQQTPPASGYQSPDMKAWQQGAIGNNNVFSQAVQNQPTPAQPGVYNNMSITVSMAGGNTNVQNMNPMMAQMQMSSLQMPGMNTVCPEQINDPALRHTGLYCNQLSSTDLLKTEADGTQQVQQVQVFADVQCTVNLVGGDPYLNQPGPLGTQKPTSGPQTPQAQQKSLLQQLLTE
For orientation: inhibition means the drop in the measured response relative to a control, in per cent. Take `Cc1ccc(NNC(=O)C(=O)N2CCCCC2)cc1`: the inhibition is -16.9%.

On to `NS(=O)(=O)c1ccc(NC(=O)CCCCC(=O)Nc2ccc(S(N)(=O)=O)cc2)cc1`, for which the inhibition was -1.93%.

As for `COc1ccc(CCNc2c3ccccc3nc3ccccc23)cc1OC`, the inhibition was -6.86%.

With `COc1cccc(C2=CC(=O)CC(C)(C)C2)c1`, the inhibition is 18.3%.

Take `COc1ccc(-n2c(NNC(C)=O)nc3sc4c(c3c2=O)CCCC4)cc1`: the inhibition was 23.4%.

Consider `CCOc1ccc(NC(=S)N2CCC(NC(=O)c3ccco3)CC2)cc1`, for which the inhibition was -7.01%.

For the compound `COc1ccc(S(=O)(=O)N(C)C[C@H]2Oc3c(NC(=O)Nc4c(C)noc4C)cccc3C(=O)N([C@H](C)CO)C[C@@H]2C)cc1`, the inhibition is 6.86%.

Consider `Cc1cc(OCCCN2CCCC2)ccc1Cl`, for which the inhibition was -14.7%.

For the compound `COC(=O)c1sc2cnccc2c1N`, the inhibition was 21.5%.

`CC(=O)OCC1OC(n2cc(F)c(=O)[nH]c2=O)C(OC(C)=O)C1OC(C)=O` (stereo not drawn): the inhibition was 5.02%.

Regarding `CC(=O)N1CN(C2CCCC2)Cc2c1sc1c2CCCC1`, the inhibition is 6.63%.

Turning to `Cc1cc(=O)oc2cc(OCc3ccc(C(=O)N4CCN(c5ccc([N+](=O)[O-])cc5)CC4)cc3)ccc12`, the inhibition was 10.5%.

Regarding `O=C1N=C(N2CCCC2)S/C1=C\C=C\c1ccccc1`, the inhibition was -93.8%.

As for `COc1ccc(-c2nc(N3CCOCC3)nc3n[nH]c(N)c23)cc1`, the inhibition is 5.53%.

With `N#CC1(NC(=O)CSc2nnc(-c3ccccc3F)o2)CCCCC1`, the inhibition is -24.1%.

`COc1ccc(CC(=O)Nc2ccc3c(c2)CCC3)cc1OC`: the inhibition was 10.1%.

Take `CNC(=O)CCCN1C(=O)c2ccccc2Sc2ncccc21`: the inhibition is -2.17%.

`CCOC(=O)c1c(NC(=O)COc2ccccc2C#N)sc2c1CC(C)(C)NC2(C)C`: the inhibition is -41.5%.

Regarding `COc1ccccc1CN(Cc1nc2ccccc2c(=O)[nH]1)S(=O)(=O)c1ccc2ccccc2c1`, the inhibition was -20.3%.

For the compound `CC[C@H](C)[C@H](NC(N)=O)C(=O)NCCc1ccc(OC)c(OC)c1`, the inhibition is -11%.

With `Cc1cc(Br)cn2c(Cc3ccsc3)c(-c3ccc(F)cc3)nc12`, the inhibition is 6.68%.

For `CN1CCN(C(=O)CCN2C(=O)/C(=C/c3cccc(Br)c3)SC2=S)CC1`, the inhibition is 10.7%.

Take `COc1ccc(OC)c(NC(=O)c2cc(-c3c(C)cc(C)cc3O)n[nH]2)c1`: the inhibition is 11.1%.

On to `Cc1c(/C(O)=C2\C(=O)C(=O)N(CCCN(C)C)C2c2ccccc2)cnn1-c1ccccc1` (stereo not drawn), for which the inhibition was 6.48%.

Consider `COc1cc2c(cc1OC)CN(CC(=O)Nc1cccc([N+](=O)[O-])c1)CC2`, for which the inhibition was 4.85%.

On to `COC(=O)c1cccc(NC(=O)CN2C(=O)c3ccccc3C2=O)c1`, for which the inhibition was -23.7%.

For the compound `COCCN1C2=C(C(=O)CC(C)(C)C2)C(c2ccc(OC)c(OC)c2)C2=C1CC(C)(C)CC2=O`, the inhibition was -10.8%.

For the compound `CC(=O)c1cc2c(C)cc(=O)oc2cc1O`, the inhibition is 19.4%.

Regarding `O=C(CSc1nc(C2CC2)nc2ccccc12)Nc1cccc(O)c1`, the inhibition was -0.77%.

For `COc1ccccc1CCC(=O)Nc1cccc(S(=O)(=O)N2CCCCCC2)c1`, the inhibition is -1.96%.

On to `C/C(=N\NC(=O)Cc1ccc(Cl)cc1)c1ccccn1`, for which the inhibition is -28.3%.

Take `CC(C)=CCCC(C)CN1CCC(n2nccc2NC(=O)c2ccccc2)CC1` (stereo not drawn): the inhibition was -6.47%.

Consider `COc1ccc(CN2CCN(C(=O)c3cc(-c4cccnc4)nc4ccc(Cl)cc34)CC2)c(OC)c1OC`, for which the inhibition was -29.8%.

On to `CCn1cc(C(=O)NCC(OC)OC)c(=O)c2cc(S(=O)(=O)N(C)C3CCCCC3)ccc21`, for which the inhibition was 11.4%.

For `CCOC(=O)c1c(CN(CC)CC)n(C)c2cc(Br)c(O)cc12`, the inhibition was 6.72%.

On to `O=C(CSc1nc(-c2cccs2)cc(C(F)(F)F)n1)Nc1cc(OCC(F)(F)C(F)F)cc([N+](=O)[O-])c1`, for which the inhibition was 17.1%.

Regarding `CN1CCc2c(OCc3ccc(F)cc3)cccc2C1=O`, the inhibition was -8.74%.

`CC(C)(C)OC(=O)N(CCc1ccccc1)Cc1ccc(OCc2cccc(NC(=O)C3CCCC3)c2)cc1`: the inhibition is -0.88%.

As for `O=C(Nc1ccc(Oc2ccccc2)cc1)c1ccc2sc([C@H]3C[C@H](O)[C@@H](CO)O3)nc2c1`, the inhibition is -13.8%.

Tested on in a further assay: not listed separately
Briefly: repression of VP16-driven luciferase reporter – cell-based, luminescence, high throughput, counter-screen for SRC1 inhibitor project (AID 588824; in the data active = inhibition above about 25%). The following applies: cell-based VP16 transactivation luciferase luminescence; at 3.6 µM; stronger effect = higher value.
For `Cc1ccc(NNC(=O)C(=O)N2CCCCC2)cc1`, the inhibition is 11.6%.

Regarding `NS(=O)(=O)c1ccc(NC(=O)CCCCC(=O)Nc2ccc(S(N)(=O)=O)cc2)cc1`, the inhibition was -4.87%.

As to `COc1ccc(CCNc2c3ccccc3nc3ccccc23)cc1OC`, the inhibition is 26.2% (active).

Regarding `COc1cccc(C2=CC(=O)CC(C)(C)C2)c1`, the inhibition was 14.3%.

`COc1ccc(-n2c(NNC(C)=O)nc3sc4c(c3c2=O)CCCC4)cc1`: the inhibition was 31.6% (active).

Regarding `CCOc1ccc(NC(=S)N2CCC(NC(=O)c3ccco3)CC2)cc1`, the inhibition is -4.78%.

With `COc1ccc(S(=O)(=O)N(C)C[C@H]2Oc3c(NC(=O)Nc4c(C)noc4C)cccc3C(=O)N([C@H](C)CO)C[C@@H]2C)cc1`, the inhibition is 9.48%.

`Cc1cc(OCCCN2CCCC2)ccc1Cl`: the inhibition is -11.8%.

For the compound `COC(=O)c1sc2cnccc2c1N`, the inhibition is 4.54%.

As for `CC(=O)OCC1OC(n2cc(F)c(=O)[nH]c2=O)C(OC(C)=O)C1OC(C)=O` (stereo not drawn), the inhibition was 22.9%.

Turning to `CC(=O)N1CN(C2CCCC2)Cc2c1sc1c2CCCC1`, the inhibition was 14.4%.

With `Cc1cc(=O)oc2cc(OCc3ccc(C(=O)N4CCN(c5ccc([N+](=O)[O-])cc5)CC4)cc3)ccc12`, the inhibition was -3.02%.

For `O=C1N=C(N2CCCC2)S/C1=C\C=C\c1ccccc1`, the inhibition was -50.3%.

For the compound `COc1ccc(-c2nc(N3CCOCC3)nc3n[nH]c(N)c23)cc1`, the inhibition is 17.9%.

Take `N#CC1(NC(=O)CSc2nnc(-c3ccccc3F)o2)CCCCC1`: the inhibition was -10.4%.

Turning to `COc1ccc(CC(=O)Nc2ccc3c(c2)CCC3)cc1OC`, the inhibition is 2.91%.

For the compound `CNC(=O)CCCN1C(=O)c2ccccc2Sc2ncccc21`, the inhibition is -3.21%.

With `CCOC(=O)c1c(NC(=O)COc2ccccc2C#N)sc2c1CC(C)(C)NC2(C)C`, the inhibition is -13.1%.

As to `COc1ccccc1CN(Cc1nc2ccccc2c(=O)[nH]1)S(=O)(=O)c1ccc2ccccc2c1`, the inhibition is -11.3%.

For `CC[C@H](C)[C@H](NC(N)=O)C(=O)NCCc1ccc(OC)c(OC)c1`, the inhibition was -10.9%.

For the compound `Cc1cc(Br)cn2c(Cc3ccsc3)c(-c3ccc(F)cc3)nc12`, the inhibition is -0.27%.

Turning to `CN1CCN(C(=O)CCN2C(=O)/C(=C/c3cccc(Br)c3)SC2=S)CC1`, the inhibition is 16.9%.

As to `COc1ccc(OC)c(NC(=O)c2cc(-c3c(C)cc(C)cc3O)n[nH]2)c1`, the inhibition is 6.02%.

For the compound `Cc1c(/C(O)=C2\C(=O)C(=O)N(CCCN(C)C)C2c2ccccc2)cnn1-c1ccccc1` (stereo not drawn), the inhibition was -4.83%.

`COc1cc2c(cc1OC)CN(CC(=O)Nc1cccc([N+](=O)[O-])c1)CC2`: the inhibition is 6.41%.

As for `COC(=O)c1cccc(NC(=O)CN2C(=O)c3ccccc3C2=O)c1`, the inhibition was -3.69%.

As to `COCCN1C2=C(C(=O)CC(C)(C)C2)C(c2ccc(OC)c(OC)c2)C2=C1CC(C)(C)CC2=O`, the inhibition is 12%.

Turning to `CC(=O)c1cc2c(C)cc(=O)oc2cc1O`, the inhibition is 6.17%.

As for `O=C(CSc1nc(C2CC2)nc2ccccc12)Nc1cccc(O)c1`, the inhibition is 1.43%.

Regarding `COc1ccccc1CCC(=O)Nc1cccc(S(=O)(=O)N2CCCCCC2)c1`, the inhibition is -7.85%.

As for `C/C(=N\NC(=O)Cc1ccc(Cl)cc1)c1ccccn1`, the inhibition was 23.3%.

As for `CC(C)=CCCC(C)CN1CCC(n2nccc2NC(=O)c2ccccc2)CC1` (stereo not drawn), the inhibition was -14.3%.

Consider `COc1ccc(CN2CCN(C(=O)c3cc(-c4cccnc4)nc4ccc(Cl)cc34)CC2)c(OC)c1OC`, for which the inhibition is -6.25%.

As for `CCn1cc(C(=O)NCC(OC)OC)c(=O)c2cc(S(=O)(=O)N(C)C3CCCCC3)ccc21`, the inhibition was 19.8%.

As to `CCOC(=O)c1c(CN(CC)CC)n(C)c2cc(Br)c(O)cc12`, the inhibition was 2.67%.

On to `O=C(CSc1nc(-c2cccs2)cc(C(F)(F)F)n1)Nc1cc(OCC(F)(F)C(F)F)cc([N+](=O)[O-])c1`, for which the inhibition was -0.51%.

In the case of `CN1CCc2c(OCc3ccc(F)cc3)cccc2C1=O`, the inhibition is -7.17%.

On to `CC(C)(C)OC(=O)N(CCc1ccccc1)Cc1ccc(OCc2cccc(NC(=O)C3CCCC3)c2)cc1`, for which the inhibition is -7.49%.

Turning to `O=C(Nc1ccc(Oc2ccccc2)cc1)c1ccc2sc([C@H]3C[C@H](O)[C@@H](CO)O3)nc2c1`, the inhibition is 19.3%.
